Measurements taken from PubChem BioAssay (NCI).
This is part of a sample that, as a whole, favours compounds with a hit. Of some 79,000 tested, about 15% had one in any assay. Unmarked numbers belong to inactive results. Calls of active or inactive are those of the source. Cut-off read from the data, not from the text of the source: active = growth inhibition above about 70%; inactive = the rest.

What was measured:
[1] = NCI Yeast Anticancer Drug Screen. Data for the rad50 strain (AID 155);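 note: 0% = growth of vehicle-only cultures of the same strain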; conditions: S. cerevisiae rad50 strain growth inhibition, stronger effect = higher value
Outline: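 Inhibition values express reduced yeast growth in compound-treated cultures relative to vehicle-treated controls.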

[2] = NCI Yeast Anticancer Drug Screen. Data for the mec2-1 strain (AID 157); conditions: S. cerevisiae mec2-1 strain, stronger effect = higher value
Outline: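 Compounds were applied to mec2-1 yeast cells. Their growth was then compared with that of vehicle-treated cultures to give growth inhibition.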

[3] = NCI Yeast Anticancer Drug Screen. Data for the sgs1 mgt1 strain (AID 161);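 note: 0% = growth of cultures given vehicle only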; conditions: S. cerevisiae sgs1 mgt1 strain, stronger effect = higher value
Outline: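 Compounds are added to genetically altered yeast, and growth is compared with cultures given vehicle alone to give percent inhibition.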

[4] = NCI Yeast Anticancer Drug Screen. Data for the cln2 rad14 strain (AID 165);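 note: 0% = growth equal to vehicle treated cultures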; conditions: S. cerevisiae cln2 rad14 strain, stronger effect = higher value
Outline: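 Strain: cln2 rad14 yeast, altered in cell cycle control and DNA damage repair. Read-out: growth inhibition vs vehicle.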

[5] = NCI Yeast Anticancer Drug Screen. Data for the bub3 strain (AID 167); conditions: S. cerevisiae bub3 mutant strain, stronger effect = higher value
Outline: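 Steps: expose the mutant yeast strain to compound; grow alongside vehicle-treated cultures; measure growth; express inhibition against the vehicle cultures.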

[6] = NCI Yeast Anticancer Drug Screen. Data for the mlh1 rad18 strain (AID 175); conditions: S. cerevisiae mlh1 rad18 strain growth inhibition, stronger effect = higher value
Outline: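 A repair-deficient yeast strain is exposed to test compound, and growth is scored relative to vehicle-treated controls.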

[7] = at 5.0 µM (retest, dose inferred, filed as 0.5)
[8] = at 50.0 µM (retest, dose inferred, filed as 5.0)

Compound | growth inhibition [1, 7] | growth inhibition [1, 8] | growth inhibition ([1]; at 50.0 µM) | growth inhibition [2, 7] | growth inhibition [2, 8] | growth inhibition ([2]; at 50.0 µM) | growth inhibition [3, 7] | growth inhibition [3, 8] | growth inhibition ([3]; at 50.0 µM) | growth inhibition [4, 7] | growth inhibition [4, 8] | growth inhibition ([4]; at 50.0 µM) | growth inhibition [5, 7] | growth inhibition [5, 8] | growth inhibition ([5]; at 50.0 µM) | growth inhibition [6, 7] | growth inhibition [6, 8] | growth inhibition ([6]; at 50.0 µM)
C/C(=N\NC(=S)N(C)C1CCCCC1)c1ccc2ccccc2n1 | 18% | 88% (active) | 83.2% (active) | 28% | 97% (active) | 80.2% (active) | 28% | 93% (active) | 81.8% (active) | 33% | 88% (active) | 84% (active) | 33% | 96% (active) | 76.9% (active) | 19% | 97% (active) | 89.2% (active)
CCN(CC)CCCC(Nc1c2ccc(Cl)cc2nc2ccc(OC)cc12)c1cccs1 (stereo not given) | 91% (active) | 74% (active) | 81.5% (active) | 91% (active) | 72% (active) | 35.2% | 92% (active) | 75% (active) | 65.9% | 87% (active) | 62% | 74.8% (active) | 90% (active) | 68% | 68.9% | 91% (active) | 72% (active) | 62.5%
O=c1ccccn1CCc1cccc2cc(O)ccc12 | -3% | -1% | 12.9% | -2% | 4% | 9.25% | -3% | -3% | 10.6% | -1% | -12% | -12.3% | 0% | 4% | 71% (active) | -3% | 3% | 23.2%
COc1ccc2nc3cc(Cl)ccc3c(NCCNc3c4ccc(Cl)cc4nc4ccc(OC)cc34)c2c1 | 34% | 97% (active) | 98.5% (active) | 26% | 97% (active) | 92.8% (active) | 20% | 99% (active) | 96.2% (active) | 37% | 90% (active) | 98.4% (active) | 16% | 97% (active) | 99.2% (active) | 28% | 97% (active) | 97.3% (active)
C(=N\Nc1ccc2ccccc2n1)/c1ccccn1.CC(=O)[O-].CC(=O)[O-].[Zn+2] | -4% | 2% | 16.7% | 2% | -2% | 39.3% | -3% | -3% | 84.3% (active) | -3% | 0% | -19.6% | -1% | -1% | 18.3% | 2% | 0% | 57.4%
CN(C)c1ccc(C2C=C(c3ccccc3)Oc3ccccc32)cc1 (stereo not given) | 97% (active) | 96% (active) | 96.7% (active) | 94% (active) | 96% (active) | 97% (active) | 97% (active) | 97% (active) | 96.9% (active) | 92% (active) | 94% (active) | 95.8% (active) | 93% (active) | 97% (active) | 95.8% (active) | 95% (active) | 96% (active) | 96.8% (active)
CCCC(=O)Oc1ccc(-c2ccccc2Br)cc1 | 4% | 67% | 92.5% (active) | 3% | 34% | 82.5% (active) | 10% | 44% | 93.5% (active) | 4% | 50% | 89.2% (active) | 18% | 74% (active) | 92.7% (active) | 2% | 31% | 88.1% (active)
CCc1cc2c([nH]c3ccccc32)c(C)c1CCN(C)C | -1% | 23% | 35.1% | 4% | 23% | 3.65% | 3% | 46% | 1.45% | -11% | 24% | -14.6% | -9% | -5% | 12.6% | -5% | 43% | 69.8%
N#Cc1c(SCc2ccc(Cl)cc2)nsc1Nc1ccc(Cl)cc1 | 90% (active) | 95% (active) | 86.2% (active) | 91% (active) | 95% (active) | 88% (active) | 91% (active) | 98% (active) | 87.2% (active) | 87% (active) | 97% (active) | 87.7% (active) | 86% (active) | 98% (active) | 21% | 93% (active) | 93% (active) | 86% (active)
O=C(c1cccc(Cl)c1)c1ccc2ccccc2c1C(=O)O | 10% | 1% | 12.3% | -8% | 0% | 45.9% | -1% | 1% | 0.7% | -3% | -1% | 5.6% | -6% | 1% | -1.5% | -6% | 5% | 5.75%
